Assay [1] addresses T1, Ephrin type-A receptor 3 (Homo sapiens) (UniProt P29320).
T1 sequence (whole entry): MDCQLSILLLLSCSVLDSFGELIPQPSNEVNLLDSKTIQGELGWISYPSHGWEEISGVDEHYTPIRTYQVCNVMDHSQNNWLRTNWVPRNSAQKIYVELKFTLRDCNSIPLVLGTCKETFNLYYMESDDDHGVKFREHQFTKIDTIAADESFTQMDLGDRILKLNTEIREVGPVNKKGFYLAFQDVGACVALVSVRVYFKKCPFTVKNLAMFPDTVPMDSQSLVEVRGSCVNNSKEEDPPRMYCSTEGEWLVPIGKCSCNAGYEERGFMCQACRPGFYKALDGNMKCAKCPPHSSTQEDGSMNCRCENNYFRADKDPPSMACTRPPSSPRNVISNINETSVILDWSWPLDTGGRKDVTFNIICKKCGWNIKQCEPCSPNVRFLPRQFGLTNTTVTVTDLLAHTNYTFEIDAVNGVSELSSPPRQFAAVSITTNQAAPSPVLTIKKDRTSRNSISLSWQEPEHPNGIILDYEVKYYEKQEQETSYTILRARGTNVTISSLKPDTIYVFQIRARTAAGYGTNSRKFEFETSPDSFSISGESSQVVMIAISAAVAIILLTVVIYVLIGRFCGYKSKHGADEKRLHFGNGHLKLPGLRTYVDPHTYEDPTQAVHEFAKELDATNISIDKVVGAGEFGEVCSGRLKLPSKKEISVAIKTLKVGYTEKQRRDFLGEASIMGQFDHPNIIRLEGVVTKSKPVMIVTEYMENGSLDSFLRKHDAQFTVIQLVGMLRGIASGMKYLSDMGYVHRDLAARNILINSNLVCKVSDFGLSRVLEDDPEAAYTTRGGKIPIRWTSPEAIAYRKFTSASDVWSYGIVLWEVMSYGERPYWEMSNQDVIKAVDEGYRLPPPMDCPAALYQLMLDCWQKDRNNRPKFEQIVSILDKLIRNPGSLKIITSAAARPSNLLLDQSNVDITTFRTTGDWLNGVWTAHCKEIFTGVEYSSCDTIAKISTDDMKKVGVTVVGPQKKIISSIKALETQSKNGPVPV
The following applies: at 10 µM.

The target of assay [2] is Ephrin type-A receptor 4 (Homo sapiens) (UniProt P54764). The settings on record: at 10 µM.
The target of assay [3] is Ephrin type-A receptor 5 (Homo sapiens) (UniProt P54756). The following applies: at 10 µM.
Assay [4] addresses Ephrin type-A receptor 7 (Homo sapiens) (UniProt Q15375). The settings on record: at 1 µM.
Assay [5] has the same target. The settings on record: at 10 µM.
Assay [6] deals with T2, Ephrin type-A receptor 8 (Homo sapiens) (UniProt P29322).
T2 sequence (whole entry): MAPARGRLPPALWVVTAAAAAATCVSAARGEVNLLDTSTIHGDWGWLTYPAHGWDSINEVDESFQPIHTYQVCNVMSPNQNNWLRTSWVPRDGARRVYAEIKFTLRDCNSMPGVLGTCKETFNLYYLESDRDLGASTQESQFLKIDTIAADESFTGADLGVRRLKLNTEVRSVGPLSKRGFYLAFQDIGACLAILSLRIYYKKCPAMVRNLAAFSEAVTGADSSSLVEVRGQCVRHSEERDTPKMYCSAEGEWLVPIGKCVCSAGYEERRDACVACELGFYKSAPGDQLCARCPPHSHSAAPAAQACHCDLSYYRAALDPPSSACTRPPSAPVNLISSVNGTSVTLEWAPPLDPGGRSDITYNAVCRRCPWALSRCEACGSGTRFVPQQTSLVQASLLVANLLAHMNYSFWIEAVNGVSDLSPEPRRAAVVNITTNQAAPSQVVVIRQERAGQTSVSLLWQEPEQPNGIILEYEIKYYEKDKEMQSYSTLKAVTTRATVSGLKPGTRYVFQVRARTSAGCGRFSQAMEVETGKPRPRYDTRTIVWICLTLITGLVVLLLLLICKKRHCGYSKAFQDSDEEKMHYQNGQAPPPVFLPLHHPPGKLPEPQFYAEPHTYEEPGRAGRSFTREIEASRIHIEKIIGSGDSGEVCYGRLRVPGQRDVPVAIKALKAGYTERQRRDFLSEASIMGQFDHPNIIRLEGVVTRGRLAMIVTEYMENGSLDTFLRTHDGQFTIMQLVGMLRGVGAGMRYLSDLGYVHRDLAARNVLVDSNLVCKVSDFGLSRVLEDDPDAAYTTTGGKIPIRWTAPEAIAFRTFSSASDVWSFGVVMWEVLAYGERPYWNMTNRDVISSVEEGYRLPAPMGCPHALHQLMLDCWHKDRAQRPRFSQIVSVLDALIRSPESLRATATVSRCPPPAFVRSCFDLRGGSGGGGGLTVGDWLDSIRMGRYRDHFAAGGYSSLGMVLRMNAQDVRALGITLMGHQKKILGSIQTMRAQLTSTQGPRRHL
The following applies: at 10 µM.

In assay [7] the target is T3, Ephrin type-B receptor 1 (Homo sapiens) (UniProt P54762).
T3 sequence (whole entry): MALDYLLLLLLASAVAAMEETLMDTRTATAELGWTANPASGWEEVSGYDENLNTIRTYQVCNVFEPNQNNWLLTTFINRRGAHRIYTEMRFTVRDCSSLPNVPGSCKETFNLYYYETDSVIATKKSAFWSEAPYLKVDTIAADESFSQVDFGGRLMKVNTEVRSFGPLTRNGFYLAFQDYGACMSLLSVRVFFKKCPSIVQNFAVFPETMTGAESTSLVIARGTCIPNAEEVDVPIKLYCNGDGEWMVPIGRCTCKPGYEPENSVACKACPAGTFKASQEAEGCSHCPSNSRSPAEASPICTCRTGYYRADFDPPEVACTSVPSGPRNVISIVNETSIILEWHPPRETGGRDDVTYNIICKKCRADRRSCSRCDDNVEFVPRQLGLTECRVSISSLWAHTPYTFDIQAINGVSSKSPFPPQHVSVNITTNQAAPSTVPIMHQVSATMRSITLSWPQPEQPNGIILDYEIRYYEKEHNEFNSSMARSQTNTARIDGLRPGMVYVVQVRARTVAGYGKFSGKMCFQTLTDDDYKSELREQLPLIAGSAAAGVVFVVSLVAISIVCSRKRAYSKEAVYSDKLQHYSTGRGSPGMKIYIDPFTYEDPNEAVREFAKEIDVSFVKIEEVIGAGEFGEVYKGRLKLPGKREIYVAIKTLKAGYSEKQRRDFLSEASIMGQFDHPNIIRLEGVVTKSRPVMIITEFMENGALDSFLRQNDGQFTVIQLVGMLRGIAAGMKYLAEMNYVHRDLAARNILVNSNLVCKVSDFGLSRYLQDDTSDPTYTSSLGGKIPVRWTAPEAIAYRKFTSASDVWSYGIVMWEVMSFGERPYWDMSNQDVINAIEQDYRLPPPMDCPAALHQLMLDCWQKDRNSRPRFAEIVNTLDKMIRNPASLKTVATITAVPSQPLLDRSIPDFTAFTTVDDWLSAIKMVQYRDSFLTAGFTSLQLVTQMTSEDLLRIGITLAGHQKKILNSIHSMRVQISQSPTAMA
The following applies: at 10 µM.

The target of assay [8] is T4, Ephrin type-B receptor 2 (Homo sapiens) (UniProt P29323).
T4 sequence (whole entry): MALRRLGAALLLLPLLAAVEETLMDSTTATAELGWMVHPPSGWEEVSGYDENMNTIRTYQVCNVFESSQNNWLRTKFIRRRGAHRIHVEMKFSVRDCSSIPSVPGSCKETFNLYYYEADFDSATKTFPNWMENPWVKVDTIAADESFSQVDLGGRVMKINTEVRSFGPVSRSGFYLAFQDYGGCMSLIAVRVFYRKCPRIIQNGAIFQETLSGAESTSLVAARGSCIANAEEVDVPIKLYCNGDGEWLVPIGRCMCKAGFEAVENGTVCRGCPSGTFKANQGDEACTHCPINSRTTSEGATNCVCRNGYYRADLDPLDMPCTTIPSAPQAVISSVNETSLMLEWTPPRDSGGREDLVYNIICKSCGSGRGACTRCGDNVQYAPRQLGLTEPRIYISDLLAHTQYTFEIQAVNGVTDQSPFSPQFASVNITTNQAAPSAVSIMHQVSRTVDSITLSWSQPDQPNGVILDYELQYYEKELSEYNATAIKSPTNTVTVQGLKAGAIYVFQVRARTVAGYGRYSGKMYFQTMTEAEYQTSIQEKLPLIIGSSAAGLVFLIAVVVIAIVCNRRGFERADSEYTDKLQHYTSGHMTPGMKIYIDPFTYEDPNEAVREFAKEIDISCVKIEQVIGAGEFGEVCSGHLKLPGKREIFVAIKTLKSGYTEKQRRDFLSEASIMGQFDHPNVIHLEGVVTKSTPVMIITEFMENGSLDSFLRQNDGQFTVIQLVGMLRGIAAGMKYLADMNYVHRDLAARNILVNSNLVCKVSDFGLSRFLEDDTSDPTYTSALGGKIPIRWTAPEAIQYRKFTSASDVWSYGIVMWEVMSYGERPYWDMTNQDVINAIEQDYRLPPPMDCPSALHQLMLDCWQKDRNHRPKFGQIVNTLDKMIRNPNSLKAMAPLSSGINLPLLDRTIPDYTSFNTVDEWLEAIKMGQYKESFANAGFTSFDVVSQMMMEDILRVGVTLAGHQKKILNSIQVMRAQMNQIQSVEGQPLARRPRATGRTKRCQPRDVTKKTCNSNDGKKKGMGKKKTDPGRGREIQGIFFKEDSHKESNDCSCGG
The following applies: at 1 µM.

Assay [9] concerns the target T4, Ephrin type-B receptor 2 (Homo sapiens). The following applies: at 10 µM.
Assay [10] has as its target T5, Ephrin type-B receptor 3 (Homo sapiens) (UniProt P54753).
T5 sequence (whole entry): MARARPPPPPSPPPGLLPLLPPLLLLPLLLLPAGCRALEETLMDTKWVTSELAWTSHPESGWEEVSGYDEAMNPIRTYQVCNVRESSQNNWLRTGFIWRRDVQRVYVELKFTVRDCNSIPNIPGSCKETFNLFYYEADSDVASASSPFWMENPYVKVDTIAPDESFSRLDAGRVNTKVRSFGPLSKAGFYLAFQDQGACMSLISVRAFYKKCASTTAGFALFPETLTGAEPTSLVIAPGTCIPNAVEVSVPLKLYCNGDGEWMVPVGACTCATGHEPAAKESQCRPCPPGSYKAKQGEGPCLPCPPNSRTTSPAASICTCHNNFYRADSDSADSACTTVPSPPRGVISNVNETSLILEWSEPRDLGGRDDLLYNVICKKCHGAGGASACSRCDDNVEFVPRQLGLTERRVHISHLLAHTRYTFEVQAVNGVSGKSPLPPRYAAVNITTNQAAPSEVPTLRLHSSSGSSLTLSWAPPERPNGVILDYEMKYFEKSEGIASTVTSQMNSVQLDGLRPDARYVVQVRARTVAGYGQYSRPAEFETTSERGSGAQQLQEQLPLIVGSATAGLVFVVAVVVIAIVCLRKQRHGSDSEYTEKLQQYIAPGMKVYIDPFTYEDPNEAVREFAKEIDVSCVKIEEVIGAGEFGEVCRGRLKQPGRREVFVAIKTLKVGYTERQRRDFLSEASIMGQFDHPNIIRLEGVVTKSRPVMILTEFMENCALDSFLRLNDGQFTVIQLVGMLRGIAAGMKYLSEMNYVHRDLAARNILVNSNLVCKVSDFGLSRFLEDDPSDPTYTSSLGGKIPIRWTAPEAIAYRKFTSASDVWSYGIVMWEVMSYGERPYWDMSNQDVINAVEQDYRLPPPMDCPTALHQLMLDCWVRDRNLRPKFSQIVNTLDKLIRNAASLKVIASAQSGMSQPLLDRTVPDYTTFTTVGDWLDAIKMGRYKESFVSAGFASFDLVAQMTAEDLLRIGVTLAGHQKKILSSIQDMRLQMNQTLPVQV
The settings on record: at 1 µM.

Assay [11] has as its target T6, Ephrin type-B receptor 4 (Homo sapiens) (UniProt P54760).
T6 sequence (whole entry): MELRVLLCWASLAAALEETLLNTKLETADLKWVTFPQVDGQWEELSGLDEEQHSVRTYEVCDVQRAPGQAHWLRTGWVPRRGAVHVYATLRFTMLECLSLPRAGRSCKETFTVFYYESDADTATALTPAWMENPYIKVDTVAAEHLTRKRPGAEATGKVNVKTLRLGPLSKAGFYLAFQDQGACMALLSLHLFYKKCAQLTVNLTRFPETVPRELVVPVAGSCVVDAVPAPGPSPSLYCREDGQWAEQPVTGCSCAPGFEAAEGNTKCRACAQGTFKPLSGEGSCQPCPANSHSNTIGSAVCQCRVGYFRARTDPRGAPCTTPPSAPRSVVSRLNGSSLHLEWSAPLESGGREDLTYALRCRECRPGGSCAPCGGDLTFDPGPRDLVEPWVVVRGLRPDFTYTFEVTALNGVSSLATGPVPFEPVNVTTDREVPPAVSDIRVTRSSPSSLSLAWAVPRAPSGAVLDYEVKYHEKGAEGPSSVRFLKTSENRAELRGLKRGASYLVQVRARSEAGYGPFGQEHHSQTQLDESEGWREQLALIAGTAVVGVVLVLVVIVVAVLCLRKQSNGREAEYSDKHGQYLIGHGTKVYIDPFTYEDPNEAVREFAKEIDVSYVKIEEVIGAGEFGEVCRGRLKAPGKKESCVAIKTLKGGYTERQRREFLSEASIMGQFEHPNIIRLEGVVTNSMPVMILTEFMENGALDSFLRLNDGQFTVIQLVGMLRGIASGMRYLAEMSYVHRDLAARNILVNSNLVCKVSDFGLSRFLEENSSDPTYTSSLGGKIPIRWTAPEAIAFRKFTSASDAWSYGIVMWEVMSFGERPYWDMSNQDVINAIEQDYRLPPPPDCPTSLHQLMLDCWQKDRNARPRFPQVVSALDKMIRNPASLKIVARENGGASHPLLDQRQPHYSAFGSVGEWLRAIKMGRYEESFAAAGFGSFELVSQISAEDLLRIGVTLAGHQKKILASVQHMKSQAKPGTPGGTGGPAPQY
The following applies: at 1 µM.

Assay [12] addresses T6, Ephrin type-B receptor 4 (Homo sapiens). The following applies: at 10 µM.
In assay [13] the target is Receptor tyrosine-protein kinase erbB-4 (Homo sapiens) (UniProt Q15303). The following applies: at 1 µM.
Assay [14] shares this target. The following applies: at 10 µM.
Assay [15] concerns the target Focal adhesion kinase 1 (Homo sapiens) (UniProt Q05397). The settings on record: at 1 µM.

What is called residual activity is the signal under treatment as a percentage of the control signal.

Ephrin type-A receptor 7 (Homo sapiens), sequence (Q15375 28-998 limits assumed): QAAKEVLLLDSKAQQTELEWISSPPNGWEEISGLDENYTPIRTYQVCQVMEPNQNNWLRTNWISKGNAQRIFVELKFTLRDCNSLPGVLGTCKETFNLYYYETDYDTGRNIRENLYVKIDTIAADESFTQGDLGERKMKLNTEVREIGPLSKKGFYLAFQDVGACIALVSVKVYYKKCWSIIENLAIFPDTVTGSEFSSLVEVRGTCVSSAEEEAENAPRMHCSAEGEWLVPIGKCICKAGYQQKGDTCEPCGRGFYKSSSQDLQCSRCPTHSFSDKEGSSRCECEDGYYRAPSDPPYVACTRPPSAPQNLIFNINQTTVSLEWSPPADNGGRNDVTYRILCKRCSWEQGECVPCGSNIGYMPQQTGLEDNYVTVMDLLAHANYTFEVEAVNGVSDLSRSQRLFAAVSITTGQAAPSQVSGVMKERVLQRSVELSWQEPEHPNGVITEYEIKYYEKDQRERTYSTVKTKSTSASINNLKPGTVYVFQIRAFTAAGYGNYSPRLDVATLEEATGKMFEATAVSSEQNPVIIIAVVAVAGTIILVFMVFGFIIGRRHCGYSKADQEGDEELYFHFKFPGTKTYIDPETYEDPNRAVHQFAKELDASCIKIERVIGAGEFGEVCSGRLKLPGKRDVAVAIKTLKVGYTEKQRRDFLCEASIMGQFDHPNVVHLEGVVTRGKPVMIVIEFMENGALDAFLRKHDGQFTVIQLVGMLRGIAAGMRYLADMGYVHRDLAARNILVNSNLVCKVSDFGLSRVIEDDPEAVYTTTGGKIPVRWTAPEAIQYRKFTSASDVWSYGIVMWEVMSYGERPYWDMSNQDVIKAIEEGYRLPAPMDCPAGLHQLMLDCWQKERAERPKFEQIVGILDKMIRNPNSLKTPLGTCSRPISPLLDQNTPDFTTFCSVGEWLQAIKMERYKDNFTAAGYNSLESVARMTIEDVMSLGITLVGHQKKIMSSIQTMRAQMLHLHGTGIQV
Receptor tyrosine-protein kinase erbB-4 (Homo sapiens), sequence (Q15303 whole entry): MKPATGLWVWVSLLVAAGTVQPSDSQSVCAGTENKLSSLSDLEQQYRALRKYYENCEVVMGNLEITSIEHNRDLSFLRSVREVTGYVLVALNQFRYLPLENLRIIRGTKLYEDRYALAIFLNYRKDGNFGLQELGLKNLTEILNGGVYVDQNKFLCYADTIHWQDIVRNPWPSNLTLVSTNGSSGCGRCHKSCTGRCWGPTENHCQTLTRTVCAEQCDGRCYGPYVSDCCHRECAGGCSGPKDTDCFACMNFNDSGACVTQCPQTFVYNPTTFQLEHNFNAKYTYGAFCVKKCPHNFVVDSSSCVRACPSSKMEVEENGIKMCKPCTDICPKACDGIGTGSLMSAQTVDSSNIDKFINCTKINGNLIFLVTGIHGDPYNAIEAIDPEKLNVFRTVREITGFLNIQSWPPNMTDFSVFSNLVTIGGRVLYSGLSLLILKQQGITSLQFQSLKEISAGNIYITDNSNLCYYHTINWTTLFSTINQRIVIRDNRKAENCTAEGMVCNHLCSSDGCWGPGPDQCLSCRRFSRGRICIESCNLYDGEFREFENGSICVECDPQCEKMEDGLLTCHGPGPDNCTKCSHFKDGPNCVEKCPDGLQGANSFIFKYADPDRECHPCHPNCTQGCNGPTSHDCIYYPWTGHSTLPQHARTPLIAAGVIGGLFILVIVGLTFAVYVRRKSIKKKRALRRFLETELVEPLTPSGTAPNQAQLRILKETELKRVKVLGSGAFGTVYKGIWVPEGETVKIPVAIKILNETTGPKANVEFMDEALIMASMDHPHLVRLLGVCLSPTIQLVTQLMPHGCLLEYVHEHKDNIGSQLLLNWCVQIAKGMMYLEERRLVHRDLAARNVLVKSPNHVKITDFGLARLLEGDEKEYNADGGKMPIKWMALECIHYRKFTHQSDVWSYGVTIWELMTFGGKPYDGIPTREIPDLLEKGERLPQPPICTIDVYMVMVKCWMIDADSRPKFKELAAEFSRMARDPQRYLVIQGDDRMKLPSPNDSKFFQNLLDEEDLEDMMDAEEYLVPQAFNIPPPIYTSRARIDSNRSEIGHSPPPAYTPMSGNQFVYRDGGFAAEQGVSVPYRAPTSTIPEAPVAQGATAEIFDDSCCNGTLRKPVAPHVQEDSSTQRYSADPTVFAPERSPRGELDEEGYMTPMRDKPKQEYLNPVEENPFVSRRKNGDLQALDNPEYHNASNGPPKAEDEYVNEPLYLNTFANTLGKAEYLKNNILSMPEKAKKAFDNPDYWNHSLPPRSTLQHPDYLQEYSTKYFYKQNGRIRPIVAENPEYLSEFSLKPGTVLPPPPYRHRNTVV
Focal adhesion kinase 1 (Homo sapiens), sequence (Q05397 2-1052 limits assumed): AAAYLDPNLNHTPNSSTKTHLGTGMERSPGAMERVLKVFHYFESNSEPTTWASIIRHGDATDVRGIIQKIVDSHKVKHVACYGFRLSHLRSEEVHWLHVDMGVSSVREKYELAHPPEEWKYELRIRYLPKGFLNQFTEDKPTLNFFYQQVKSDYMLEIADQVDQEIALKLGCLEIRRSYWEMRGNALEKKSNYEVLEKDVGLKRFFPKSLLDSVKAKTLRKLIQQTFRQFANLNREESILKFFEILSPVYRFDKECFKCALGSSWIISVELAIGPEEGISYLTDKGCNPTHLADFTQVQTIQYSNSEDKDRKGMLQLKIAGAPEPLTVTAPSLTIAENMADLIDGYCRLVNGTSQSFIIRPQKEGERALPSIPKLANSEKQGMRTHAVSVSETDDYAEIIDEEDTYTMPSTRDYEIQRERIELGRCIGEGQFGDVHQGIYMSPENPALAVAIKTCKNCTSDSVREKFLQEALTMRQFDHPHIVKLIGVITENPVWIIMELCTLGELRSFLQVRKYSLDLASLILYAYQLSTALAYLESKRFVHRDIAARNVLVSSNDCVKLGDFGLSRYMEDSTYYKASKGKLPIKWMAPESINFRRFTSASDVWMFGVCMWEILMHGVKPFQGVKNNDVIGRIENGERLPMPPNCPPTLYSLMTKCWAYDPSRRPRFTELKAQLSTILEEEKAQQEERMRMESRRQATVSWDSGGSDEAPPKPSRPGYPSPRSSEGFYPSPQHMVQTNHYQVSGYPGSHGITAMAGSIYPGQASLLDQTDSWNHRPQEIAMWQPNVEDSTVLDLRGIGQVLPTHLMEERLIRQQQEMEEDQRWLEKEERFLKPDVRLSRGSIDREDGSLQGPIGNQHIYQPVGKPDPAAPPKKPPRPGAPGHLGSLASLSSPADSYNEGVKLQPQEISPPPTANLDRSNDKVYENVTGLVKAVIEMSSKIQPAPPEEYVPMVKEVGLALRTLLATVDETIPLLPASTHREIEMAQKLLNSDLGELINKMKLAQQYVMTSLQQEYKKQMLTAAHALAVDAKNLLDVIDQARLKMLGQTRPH
Ephrin type-A receptor 4 (Homo sapiens), sequence (P54764 whole entry): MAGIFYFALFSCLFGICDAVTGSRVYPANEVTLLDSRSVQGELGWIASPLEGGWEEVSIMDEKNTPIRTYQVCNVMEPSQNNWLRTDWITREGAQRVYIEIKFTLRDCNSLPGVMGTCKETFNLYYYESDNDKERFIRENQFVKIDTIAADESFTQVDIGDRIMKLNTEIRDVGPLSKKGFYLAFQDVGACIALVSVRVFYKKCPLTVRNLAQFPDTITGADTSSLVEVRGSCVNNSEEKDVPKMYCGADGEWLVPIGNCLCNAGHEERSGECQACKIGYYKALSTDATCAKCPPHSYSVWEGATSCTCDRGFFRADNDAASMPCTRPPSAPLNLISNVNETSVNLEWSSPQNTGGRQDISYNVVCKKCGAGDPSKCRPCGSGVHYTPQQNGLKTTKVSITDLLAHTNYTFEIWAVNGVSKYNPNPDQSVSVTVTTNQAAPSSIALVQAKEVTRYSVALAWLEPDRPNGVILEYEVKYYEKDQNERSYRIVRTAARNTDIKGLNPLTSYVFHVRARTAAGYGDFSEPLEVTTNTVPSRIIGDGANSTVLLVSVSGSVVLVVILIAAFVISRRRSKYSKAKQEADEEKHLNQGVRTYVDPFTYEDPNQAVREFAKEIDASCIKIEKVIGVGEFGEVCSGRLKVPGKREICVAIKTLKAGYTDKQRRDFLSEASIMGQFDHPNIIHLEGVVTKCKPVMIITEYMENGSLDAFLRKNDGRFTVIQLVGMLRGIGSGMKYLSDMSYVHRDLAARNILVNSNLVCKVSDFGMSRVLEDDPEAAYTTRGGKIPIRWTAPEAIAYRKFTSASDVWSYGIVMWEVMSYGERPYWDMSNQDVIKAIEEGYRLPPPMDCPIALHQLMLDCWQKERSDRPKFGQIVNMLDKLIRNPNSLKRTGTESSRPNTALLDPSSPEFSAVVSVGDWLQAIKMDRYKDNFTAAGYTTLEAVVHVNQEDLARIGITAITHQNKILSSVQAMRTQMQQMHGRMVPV

Consider `Cc1cc(Nc2nc(-c3ccccc3)nc3ccccc23)n[nH]1`, for which the residual activity in assay [1] turned out to be 8%; in assay [2], 73%; in assay [3], 33%; in assay [4], 50%; in assay [5] it was 6%; in assay [6] it was 68%. In addition, the residual activity in assay [7] is 17%; in assay [8], 100%; in [9], 48%; in [10], 111% (inactive); in assay [11], 75%; in [12], 20%. Also, the residual activity in assay [13] stood at 106%; in [14], 45%; in assay [15], 36%.

The record behind these values is ChEMBL document CHEMBL2218924, “A broad activity screen in support of a chemogenomic map for kinase signalling research and drug discovery” (Biochem J, 2013).
